The values below come from PubChem BioAssay (Tox21).

Assay [1] is described as follows: qHTS assay to identify small molecule agonists of the sonic hedgehog signaling (Shh) pathway (AID 1259368).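 Also: NIH/3T3-derived 3T3Gli1-Luc cells carrying a stable Gli1-driven firefly luciferase reporter; series mostly up to about 92 µM; nearly all actives have a fitted effect of over 15% in size.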 Put shortly:
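Hedgehog pathway agonism scored by increased firefly luciferase luminescence in 3T3Gli1-Luc cells treated 24 hr at 37 C; detection used a 30 min room-temperature reagent incubation.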

Assay [2] in a line: qHTS assay to identify small molecule antagonists of the sonic hedgehog signaling (Shh) pathway (AID 1259369). Also: nearly all actives have a fitted effect of over 45% in size. Also: potency is read from the fitted curve at half-maximal effect. Put shortly:
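NIH/3T3 stable Gli1-Luc clone, 2,000 cells/well, 4hr settle; cpd + conditioned medium 24hr; Luc reagent 30min RT; luminescence.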

For assay [3], the target named is Estrogen receptor beta (Homo sapiens) (UniProt Q92731). The assay can be described thus: qHTS assay to identify small molecule agonists of the estrogen receptor beta (ER-beta) signaling pathway (AID 1259377; active = well fitted activation curve with a large enough effect in the signal ratio in the repeat runs, not every such curve was filed as active; the % refers to the signal ratio). In a few lines: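 HEK293T ER-beta-UAS-bla; 2% charcoal-stripped FBS; cells pre-incubated 6 hr, compound 16 hr, 37C/5% CO2; LiveBLAzer B/G FRET substrate 2 h RT; fluorescence intensity read.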
Sequence of Estrogen receptor beta (Homo sapiens) (Q92731 whole entry, looked up): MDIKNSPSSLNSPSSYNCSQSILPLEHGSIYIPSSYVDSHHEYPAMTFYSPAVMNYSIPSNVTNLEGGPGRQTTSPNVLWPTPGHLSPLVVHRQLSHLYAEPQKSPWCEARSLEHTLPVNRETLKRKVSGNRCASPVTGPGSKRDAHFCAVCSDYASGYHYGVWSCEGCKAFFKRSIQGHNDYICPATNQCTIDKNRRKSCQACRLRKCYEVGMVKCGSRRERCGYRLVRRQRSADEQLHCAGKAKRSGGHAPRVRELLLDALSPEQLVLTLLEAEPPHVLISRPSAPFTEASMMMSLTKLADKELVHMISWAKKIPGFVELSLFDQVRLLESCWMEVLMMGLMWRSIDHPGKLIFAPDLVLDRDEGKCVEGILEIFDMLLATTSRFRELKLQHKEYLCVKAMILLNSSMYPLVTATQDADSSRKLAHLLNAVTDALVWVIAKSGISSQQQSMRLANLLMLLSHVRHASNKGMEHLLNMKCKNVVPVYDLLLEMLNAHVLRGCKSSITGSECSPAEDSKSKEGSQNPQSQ

The target is the same in assay [4]. Briefly: qHTS assay to identify small molecule antagonists of the estrogen receptor beta (ER-beta) signaling pathway (AID 1259378; active = well fitted inhibition curve with a large enough effect in the signal ratio in the repeat runs, not every such curve was filed as active; the % refers to the signal ratio). In a few lines: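 Antagonist mode: compounds added to beta-lactamase reporter HEK293T ER-beta-UAS cells stimulated with E2 (1nM final), 16 hr at 37C. LiveBLAzer B/G FRET substrate, 2 hours room temperature, fluorescence read-out.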

The nature of assay [5]: qHTS assay to identify small molecule agonists of the androgen receptor (AR) signaling pathway in the presence of an antagonist - cell viability counter screen (AID 1259379; active = well fitted curve in the direction sought with a large enough effect in the repeat runs; an effect the other way counts as inactive or inconclusive;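 also: MDA-kb2 human breast cancer cells carrying an MMTV luciferase reporter; series mostly up to about 92 µM; nearly all actives have a fitted effect of over 25% in size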). In a few lines:
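MDA-kb2 viability measured by CellTiter-Fluor fluorescence in the same wells as the luciferase signal; nilutamide 3.0uM final; 15-point compound titration; 16 hr at 37C.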

Assay [6] in a line: qHTS assay to identify small molecule agonists of the estrogen receptor beta (ER-beta) signaling pathway - cell viability counter screen (AID 1259380; active = well fitted curve in the direction sought with a large enough effect in the repeat runs; an effect the other way counts as inactive or inconclusive; also: nearly all actives have a fitted effect of over 30% in size; also: potency is read from the fitted curve at half-maximal effect). Put shortly:
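Measured: luminescence from CellTiter-Glo after 30 min at room temperature, added to wells already read for the LiveBLAzer FRET reporter (2 hr substrate); ER-beta-UAS-bla HEK293T cells had 16 hr compound treatment at 37C, 5% CO2.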

The nature of assay [7]: qHTS assay to identify small molecule antagonists of the estrogen receptor beta (ER-beta) signaling pathway - cell viability counter screen (AID 1259382; active = well fitted curve in the direction sought with a large enough effect in the repeat runs; an effect the other way counts as inactive or inconclusive; also: nearly all actives have a fitted effect of over 55% in size; also: potency is read from the fitted curve at half-maximal effect). In a few lines: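 Readout: luminescence, CellTiter-Glo, same wells as bla assay. System: ER-beta-UAS-bla GripTite HEK293T, 2% charcoal-stripped FBS. Exposure: compounds plus 1nM 17-beta-estradiol, 16 hr, 37C.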
Assay [8] concerns the target Estrogen receptor (Homo sapiens) (UniProt P03372). Briefly: qHTS assay to identify small molecule agonists of the estrogen receptor alpha (ER-alpha) signaling pathway in the presence of an antagonist (AID 1259383). Also: top concentration of the series differs between compounds; nearly all actives have a fitted effect of over 15% in size. Put shortly:
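Quantitative HTS confirmation: compounds titrated at 15 concentrations onto estrogen-deprived VM7Luc4E2 cells carrying a four-ERE luciferase construct, with ICI-182,780 present at 10.0nM final. Signal is luminescence after 22hr exposure.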

Assay [9] in a line: qHTS assay to identify small molecule agonists or antagonists of the thyroid stimulating hormone receptor (TSHR) signaling pathway - wild type cell line counter screen (AID 1259384). Put shortly: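 Counter screen in untransfected Hek293: compounds (15-point titration, triplicate) plus phosphodiesterase inhibitor Ro20-1724 added after 18 h plating; 30 min RT. Intracellular cAMP via competitive d2/cryptate immunoassay, 1 h incubation.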

For assay [10], the target named is Thyrotropin receptor (Homo sapiens) (UniProt P16473). The assay can be described thus: qHTS assay to identify small molecule antagonists of the thyroid stimulating hormone receptor (TSHR) signaling pathway (AID 1259385). Also: nearly all actives have a fitted effect of over 20% in size. In a few lines: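 Antagonist mode: compound-treated TSHR-expressing HEK293 cells were stimulated with 1.5 ng/mL TSH (final) in presence of Ro20-1724 for 30 min at RT. HTRF cAMP detection after 1 h; each compound tested at 15 concentrations, triplicate.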
Sequence of Thyrotropin receptor (Homo sapiens) (P16473 whole entry, looked up): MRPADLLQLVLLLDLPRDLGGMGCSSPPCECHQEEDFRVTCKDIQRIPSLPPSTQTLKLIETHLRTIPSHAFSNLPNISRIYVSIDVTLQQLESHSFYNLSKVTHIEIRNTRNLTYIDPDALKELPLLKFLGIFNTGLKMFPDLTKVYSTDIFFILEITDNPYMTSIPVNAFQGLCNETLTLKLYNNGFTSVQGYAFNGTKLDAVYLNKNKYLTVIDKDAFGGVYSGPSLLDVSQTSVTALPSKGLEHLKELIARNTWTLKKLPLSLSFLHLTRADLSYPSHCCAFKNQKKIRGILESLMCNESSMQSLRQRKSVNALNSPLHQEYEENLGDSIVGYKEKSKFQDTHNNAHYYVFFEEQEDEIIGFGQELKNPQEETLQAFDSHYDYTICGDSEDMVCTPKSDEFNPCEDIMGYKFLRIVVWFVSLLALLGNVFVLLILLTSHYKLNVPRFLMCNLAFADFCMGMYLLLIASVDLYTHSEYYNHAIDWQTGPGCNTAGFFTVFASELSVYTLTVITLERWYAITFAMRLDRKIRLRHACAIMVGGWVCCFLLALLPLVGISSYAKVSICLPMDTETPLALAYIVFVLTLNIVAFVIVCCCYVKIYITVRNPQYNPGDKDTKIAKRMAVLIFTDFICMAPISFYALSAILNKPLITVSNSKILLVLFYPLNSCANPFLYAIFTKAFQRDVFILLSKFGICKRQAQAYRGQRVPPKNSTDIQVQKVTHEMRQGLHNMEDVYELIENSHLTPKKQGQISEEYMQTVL

The nature of assay [11]: qHTS assay to identify small molecule agonists of the estrogen receptor alpha (ER-alpha) signaling pathway in the presence of an antagonist - cell viability counter screen (AID 1259386; active = well fitted curve in the direction sought with a large enough effect in the repeat runs; an effect the other way counts as inactive or inconclusive;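 also: series mostly up to about 92 µM; cells exposed to compounds for 22 h at 37 °C before the viability read; nearly all actives have a fitted effect of over 30% in size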). Put shortly: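 The test measures whether compounds kill ER-alpha reporter cells (VM7Luc4E2) under antagonist co-treatment (ICI-182,780, 10.0nM). Fluorescence from CellTiter-Fluor is read after a 22hr exposure.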

For assay [12], the target named is Progesterone receptor (Homo sapiens) (UniProt P06401). The assay can be described thus: qHTS assay to identify small molecule agonists of the progesterone receptor (PR) signaling pathway (AID 1346784). Also: nearly all actives have a fitted effect of over 30% in size. In a few lines: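 Beta-lactamase reporter read-out: after 16 hr compound treatment at 37C and a further 2 hr at room temperature with LiveBLAzer B/G FRET substrate, fluorescence was measured in PR-UAS-bla HEK 293T cells grown in 2% charcoal-stripped serum.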
Sequence of Progesterone receptor (Homo sapiens) (P06401 whole entry, looked up): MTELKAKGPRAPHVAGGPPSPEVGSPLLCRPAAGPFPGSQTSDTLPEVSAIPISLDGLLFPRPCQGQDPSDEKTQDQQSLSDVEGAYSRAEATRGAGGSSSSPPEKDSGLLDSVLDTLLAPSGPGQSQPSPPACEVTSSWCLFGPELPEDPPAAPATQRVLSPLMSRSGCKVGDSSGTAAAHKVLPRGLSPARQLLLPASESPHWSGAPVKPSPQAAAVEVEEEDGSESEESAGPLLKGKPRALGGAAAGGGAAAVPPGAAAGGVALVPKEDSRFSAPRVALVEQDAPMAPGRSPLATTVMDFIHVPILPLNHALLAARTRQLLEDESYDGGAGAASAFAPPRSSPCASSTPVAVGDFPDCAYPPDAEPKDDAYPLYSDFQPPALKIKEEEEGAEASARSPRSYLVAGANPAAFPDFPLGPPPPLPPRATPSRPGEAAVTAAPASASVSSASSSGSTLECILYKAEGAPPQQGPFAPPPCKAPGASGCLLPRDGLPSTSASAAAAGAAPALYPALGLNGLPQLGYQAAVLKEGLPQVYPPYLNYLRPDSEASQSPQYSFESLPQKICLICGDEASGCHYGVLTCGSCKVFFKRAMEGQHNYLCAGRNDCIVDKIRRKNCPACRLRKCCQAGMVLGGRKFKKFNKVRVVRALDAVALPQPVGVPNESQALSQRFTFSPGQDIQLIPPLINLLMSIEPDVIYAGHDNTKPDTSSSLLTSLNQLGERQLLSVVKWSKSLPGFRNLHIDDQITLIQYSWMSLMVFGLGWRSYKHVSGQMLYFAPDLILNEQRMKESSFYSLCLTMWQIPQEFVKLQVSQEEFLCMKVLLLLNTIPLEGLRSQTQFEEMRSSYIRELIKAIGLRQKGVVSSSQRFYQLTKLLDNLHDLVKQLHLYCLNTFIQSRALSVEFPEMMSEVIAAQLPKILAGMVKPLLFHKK

The target is the same in assay [13]. The assay can be described thus: qHTS assay to identify small molecule antagonists of the progesterone receptor (PR) signaling pathway (AID 1346795; active = well fitted inhibition curve with a large enough effect in the signal ratio in the repeat runs, not every such curve was filed as active; the % refers to the signal ratio). Put shortly: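 Read-out is fluorescence from the LiveBLAzer B/G FRET substrate, cleaved by a UAS-controlled beta-lactamase in PR-UAS-bla HEK293T cells after 16 hr exposure to compound plus 1 nM promegestone (final), followed by 2 hr at room temperature.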

A short description of assay [14]: qHTS assay to identify small molecule antagonists of the progesterone receptor (PR) signaling pathway - cell viability counter screen (AID 1346798; active = well fitted curve in the direction sought with a large enough effect in the repeat runs; an effect the other way counts as inactive or inconclusive;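 also: HEK293T PR-UAS-bla cells stimulated with the agonist R5020; series mostly up to about 92 µM; nearly all actives have a fitted effect of over 50% in size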). In a few lines:
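HEK293T PR-UAS-bla, 2% charcoal-stripped FBS; 4 hr pre-plate; cpd + R5020, 16 h 37C; LiveBLAzer read first; then CellTiter-Glo 30 min RT, luminescence.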

Assay [15] can be described thus: qHTS assay to identify small molecule agonists of the progesterone receptor (PR) signaling pathway - cell viability counter screen (AID 1346799). Also: nearly all actives have a fitted effect of over 45% in size. Also: potency is read from the fitted curve at half-maximal effect. In a few lines:
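Luminescence from CellTiter-Glo, added after the beta-lactamase FRET read in the same wells, gave cytotoxicity in PR-UAS-bla HEK293T cells treated with compounds for 16 hr at 37C.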

A short description of assay [16]: qHTS assay to identify small molecule antagonists of the TGF-beta/Smad signaling pathway - cell viability counter screen (AID 1346824; active = well fitted curve in the direction sought with a large enough effect in the repeat runs; an effect the other way counts as inactive or inconclusive; also: nearly all actives have a fitted effect of over 50% in size). Put shortly:
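Cytotoxicity counter-screen run in the same wells as the beta-lactamase Smad reporter read: CellTiter-Glo luminescence after 30 min at room temperature. HEK 293T SBE-bla cells had 5 hr compound exposure at 37 C with TGF-beta1 (0.25 ng/mL stock).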

Assay [17] is described as follows: qHTS assay to identify small molecule agonists of the TGF-beta/Smad signaling pathway - cell viability counter screen (AID 1346829; active = well fitted curve in the direction sought with a large enough effect in the repeat runs; an effect the other way counts as inactive or inconclusive; also: top concentration of the series differs between compounds; nearly all actives have a fitted effect of over 45% in size). In a few lines: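 Here the cytotoxicity of library compounds is measured in SBE-bla HEK 293T cells treated for 5 hr, using CellTiter-Glo added to wells already read for the beta-lactamase reporter.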
Assay [18] is described as follows: qHTS assay to identify small molecule agonists of the TGF-beta/Smad signaling pathway (AID 1346859; active = well fitted activation curve with a large enough effect in the signal ratio in the repeat runs, not every such curve was filed as active; the % refers to the signal ratio; also: series mostly up to about 77 µM). In a few lines: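 SBE-bla HEK 293T, 4,000 cells/well, plated o/n; cpd in DMSO, 5 hr, 37 C/5% CO2; B/G FRET substrate 2 hr RT; ex 405, em 460/530 nm.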
The target of assay [19] is Thyrotropin-releasing hormone receptor (Homo sapiens) (UniProt P34981). Briefly: qHTS assay to identify small molecule antagonists of the thyrotropin-releasing hormone receptor (TRHR) signaling pathway (AID 1346877; active = well fitted inhibition curve with a large enough effect in the repeat runs, not every such curve was filed as active; also: series mostly up to about 51 µM). In a few lines:
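Overnight-plated (18 h, 37 °C) HEK293 cells expressing TRHR were dye-loaded 2 h, treated with compound, then stimulated with TRH at 1 nM final. Fluorescence intensity was captured every second for 3 min.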

The target in assay [20] is Androgen receptor (Homo sapiens) (UniProt P10275). The assay can be described thus: qHTS assay to identify small molecule agonists of the androgen receptor (AR) signaling pathway in the presence of an antagonist (AID 1259381). Also: nearly all actives have a fitted effect of over 15% in size. Put shortly: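 Luminescent ONE-Glo read, 30min at room temperature, follows 16hr compound exposure (15 concentrations) of MDA-kb2 cells at 37C, 0% CO2, with nilutamide added at 3.0uM final.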
Sequence of Androgen receptor (Homo sapiens) (P10275 whole entry, looked up): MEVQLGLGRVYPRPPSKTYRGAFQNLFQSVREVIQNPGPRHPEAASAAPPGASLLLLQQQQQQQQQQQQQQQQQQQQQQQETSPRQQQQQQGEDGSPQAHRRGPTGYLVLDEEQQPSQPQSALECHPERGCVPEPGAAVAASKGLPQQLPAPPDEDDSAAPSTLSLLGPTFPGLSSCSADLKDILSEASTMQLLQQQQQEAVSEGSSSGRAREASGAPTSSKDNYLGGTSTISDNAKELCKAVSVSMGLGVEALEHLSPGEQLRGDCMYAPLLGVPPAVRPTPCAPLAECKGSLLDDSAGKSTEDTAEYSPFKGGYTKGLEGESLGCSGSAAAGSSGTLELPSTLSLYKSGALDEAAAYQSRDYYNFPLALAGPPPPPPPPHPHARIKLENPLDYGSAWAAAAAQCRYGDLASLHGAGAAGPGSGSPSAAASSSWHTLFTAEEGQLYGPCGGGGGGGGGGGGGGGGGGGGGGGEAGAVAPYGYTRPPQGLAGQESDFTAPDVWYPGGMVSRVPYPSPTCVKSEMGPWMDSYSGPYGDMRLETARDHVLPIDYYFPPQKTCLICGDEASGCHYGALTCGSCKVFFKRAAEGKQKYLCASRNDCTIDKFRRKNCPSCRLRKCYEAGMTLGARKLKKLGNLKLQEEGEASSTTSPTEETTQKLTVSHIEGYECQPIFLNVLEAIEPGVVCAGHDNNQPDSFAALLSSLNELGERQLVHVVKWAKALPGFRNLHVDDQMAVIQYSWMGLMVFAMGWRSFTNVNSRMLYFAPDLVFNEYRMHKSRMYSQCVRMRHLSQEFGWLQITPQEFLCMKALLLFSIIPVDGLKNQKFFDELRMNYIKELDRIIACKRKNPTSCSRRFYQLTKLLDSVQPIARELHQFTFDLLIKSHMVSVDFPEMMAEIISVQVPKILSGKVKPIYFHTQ

Values without a mark were called inactive. Records with an inconclusive call do not appear. Active and inactive are the calls of the source. Unless noted, calls follow the shape of the full dose curve.

Sequence of Thyrotropin-releasing hormone receptor (Homo sapiens) (P34981 whole entry, looked up): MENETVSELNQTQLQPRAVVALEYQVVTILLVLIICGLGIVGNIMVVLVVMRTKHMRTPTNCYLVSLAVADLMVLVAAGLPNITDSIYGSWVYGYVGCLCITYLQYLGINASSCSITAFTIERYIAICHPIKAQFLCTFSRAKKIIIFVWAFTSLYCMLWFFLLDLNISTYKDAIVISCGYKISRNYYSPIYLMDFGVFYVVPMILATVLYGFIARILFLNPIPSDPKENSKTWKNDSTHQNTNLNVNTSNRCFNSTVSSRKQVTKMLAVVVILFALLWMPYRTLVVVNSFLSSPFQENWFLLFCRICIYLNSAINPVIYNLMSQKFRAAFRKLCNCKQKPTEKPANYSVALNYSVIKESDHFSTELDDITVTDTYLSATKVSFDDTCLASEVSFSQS
Sequence of Estrogen receptor (Homo sapiens) (P03372 whole entry, looked up): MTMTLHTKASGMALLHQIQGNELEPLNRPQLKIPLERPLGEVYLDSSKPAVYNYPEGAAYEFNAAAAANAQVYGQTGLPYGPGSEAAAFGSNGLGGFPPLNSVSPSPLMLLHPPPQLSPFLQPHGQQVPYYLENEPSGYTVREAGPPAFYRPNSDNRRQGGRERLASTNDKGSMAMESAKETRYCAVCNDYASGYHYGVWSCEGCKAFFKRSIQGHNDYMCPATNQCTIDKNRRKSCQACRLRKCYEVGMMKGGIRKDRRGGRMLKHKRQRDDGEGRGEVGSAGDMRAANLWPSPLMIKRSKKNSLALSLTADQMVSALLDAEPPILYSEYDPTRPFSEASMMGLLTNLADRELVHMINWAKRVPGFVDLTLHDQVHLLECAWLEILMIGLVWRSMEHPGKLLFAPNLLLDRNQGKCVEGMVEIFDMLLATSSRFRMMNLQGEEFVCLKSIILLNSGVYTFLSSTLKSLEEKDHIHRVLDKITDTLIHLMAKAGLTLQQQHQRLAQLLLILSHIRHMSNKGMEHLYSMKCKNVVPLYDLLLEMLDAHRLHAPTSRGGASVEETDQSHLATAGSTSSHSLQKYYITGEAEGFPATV

As to `C1COCO1`, the Potency result in assay [1], in assay [2], in [3], in assay [4], in assay [5] and in [6] was “inactive” in each case. In addition, the Potency result in assay [7], in assay [8], in assay [10], in assay [11], in assay [12] and in [13] was “inactive” throughout. In addition, the Potency entry in [14] and in [15] was “inactive” in each case. The compound was called inactive in assay [9], in assay [16], in assay [17], in assay [18] and in assay [19].

In the case of `Cc1cc(C(=C2C=CC(=Nc3ccc(S(=O)(=O)O)cc3S(=O)(=O)O)C=C2)c2ccc(Nc3ccc(S(=O)(=O)O)cc3)cc2)ccc1N`, the Potency entry in [1], in assay [2], in assay [3], in assay [4], in [5] and in [7] was “inactive” each time. Also, the Potency entry in [8], in assay [12], in assay [13], in assay [14] and in [15] was “inactive” each time. Also, the result in [16], in assay [17], in assay [18] and in assay [19] was inactive.

Consider `CSc1ccc(Oc2ccc(S(N)(=O)=O)cc2CN(C)C)cc1C`, for which the Potency result in [1], in assay [3], in assay [5], in [20], in assay [8] and in assay [11] was “inactive” in each case. Further, the Potency result in assay [12] and in [15] was “inactive” each time. Also, the figures for the Potency in [2], in [6] and in [7] were 5.45 µM (active), 38.6 µM (active) and 27.3 µM (active), respectively. Further, the outcome in assay [9], in assay [17], in assay [18] and in assay [19] was inactive.

`C[N+]1(C)CCC(=C(c2ccccc2)c2ccccc2)CC1`: the Potency entry in assay [1], in [2], in [3], in assay [4], in assay [5] and in [7] was “inactive” throughout. For the same compound, the Potency result in assay [10], in assay [11], in assay [12], in [13], in [14] and in [15] was “inactive” in each case. Moreover, the compound was called inactive in [9], in [16], in assay [17], in assay [18] and in assay [19].

As for `O=S1OCCO1`, the Potency result in [1], in [2], in [3], in [4], in assay [5] and in [7] was “inactive” throughout. Moreover, the Potency entry in assay [8], in [10], in [11], in [12], in assay [13] and in assay [14] was “inactive” throughout. Moreover, the Potency result in [15] is “inactive”. In addition, the compound was called inactive in assay [9], in assay [16], in assay [17], in [18] and in [19].

As for `CCCCOC(=O)CCS`, the Potency result in assay [1], in assay [2], in assay [3], in assay [4], in assay [5] and in assay [6] was “inactive” each time. Also, the Potency result in [7], in assay [8], in assay [10], in assay [11], in assay [12] and in assay [13] was “inactive” in each case. Further, the Potency result in assay [15] is “inactive”. For the same compound, the compound was classed as inactive in [9], in assay [17] and in assay [18].

As to `CCCCCCCCCCCC[N+](C)(C)CC(=O)[O-]`, the Potency entry in assay [1], in assay [2], in assay [3], in assay [4], in [5] and in assay [8] was “inactive” in each case. Moreover, the Potency entry in assay [10], in assay [11], in assay [12] and in [13] was “inactive” in each case. In addition, the outcome in assay [9], in assay [16], in [17], in [18] and in [19] was inactive. For the same compound, in assay [15], the Potency is 21.7 µM (active).
